From PubChem BioAssay (EPA / NIEHS)
“And” between values parts separate entries of the source, which are not always exact repeats. Equal entries are not always repeated. The source holds several records for some structures; these can differ, active in one and inactive in another. The source made the active and inactive calls. Rule for the calls: active = hit-call score of the fitted dose curve at least 0.9, where 1 is the maximum; inactive = score below 0.9.

What was measured:
[1] = APR_HepG2_MitoticArrest_72hr: Apredica 72-hour HepG2 Assay for Mitotic Arrest (AID 2282918); settings: high-content imaging, actives raise or lower the signal
In short: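 HepG2 cells were exposed for 72 hr to compound at 0.39–200 uM (10 concentrations, duplicate) in 0.5% v/v DMSO, fixed in 3.7% formaldehyde, immunostained for phospho-histone H3 with Hoechst 33342 and imaged by high-content fluorescence; bidirectional fits versus DMSO.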

[2] = APR_HepG2_MicrotubuleCSK_72hr: Apredica 72-hour HepG2 Assay for Microtubule CSK Stabilty (AID 2282919); settings: HepG2 microtubule cytoskeleton, high-content imaging, actives raise or lower the signal
In short: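 HepG2, 72 hr cmpd exposure, 0.39–200 uM (10 pts, duplicate), 0.5% DMSO. 3.7% formaldehyde fix, 0.5% Triton perm, anti-alpha-tubulin/Cy5 plus Hoechst. HCS fluorescence intensity; bidirectional fit vs DMSO baseline; taxol as positive control.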

[3] = APR_HepG2_P-H2AX_24hr: Apredica 24-hour HepG2 Assay for H2AX Phosphorylation (AID 2282920); settings: high-content imaging, actives raise or lower the signal
In short: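 HepG2 human liver cells were exposed for 24 hr to compounds at 0.39–200 uM in duplicate, with 0.5% v/v DMSO final. Fixed cells were immunostained for phospho-histone H2A.x plus Hoechst 33342, imaged by HCS fluorescence, and fitted bidirectionally against DMSO.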

[4] = APR_HepG2_StressKinase_72hr: Apredica 72-hour HepG2 Assay for Stress Kinase (AID 2282921); settings: HepG2 stress kinase (phospho-c-Jun) imaging, actives raise or lower the signal
In short: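 Stress kinase signal reflects nuclear phospho-c-Jun staining in fixed, permeabilized cells exposed 72 h to compound at 0.39–200 uM; DMSO-normalized, fitted for increases or decreases.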

[5] = APR_HepG2_StressKinase_24hr: Apredica 24-hour HepG2 Assay for Stress Kinase (AID 2282922); settings: HepG2 stress kinase (phospho-c-Jun) imaging, actives raise or lower the signal
In short: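 Read-out: phospho-c-Jun immunofluorescence (Cy3 secondary) quantified by high-content imaging at 20x, nuclei defined by Hoechst 33342. Human HepG2 liver cells dosed 24 hr, 0.39–200 uM, DMSO 0.5% v/v; gain or loss of signal fitted relative to DMSO.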

[6] = APR_HepG2_MitoMass_72hr: Apredica 72-hour HepG2 Assay for Mitochondrial Mass (AID 2282924); settings: high-content imaging, actives raise or lower the signal;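 note: MitoTracker Red CMXRos stain intensity per cell imaged as mitochondrial mass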
In short: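 Read-out: MitoTracker Red fluorescence intensity from automated imaging (20x, six fields per well) in human HepG2 liver cells. Dosing ran 72 hr, 0.39–200 uM, 0.5% DMSO; bidirectional curve fitting versus DMSO baseline.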

[7] = APR_HepG2_NuclearSize_72hr: Apredica 72-hour HepG2 Assay for Nuclear Size (AID 2282925); settings: high-content imaging, actives raise or lower the signal
In short: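 Read-out: nuclear diameter from Hoechst 33342 images (ArrayScan, 20x, six fields/well), via cell-cycle image analysis. HepG2 were dosed 0.39–200 uM for 72 hr in 0.5% DMSO. Bidirectional fit relative to DMSO.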

[8] = ATG_CRE_CIS: Attagene CIS-FACTORIAL HepG2 Assay for human cAMP Responsive Element (CRE) binding protein 3 (AID 2282926); settings: HepG2 CRE cis-reporter, Attagene multiplexed mRNA; actives raise or lower the signal
In short: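 Capillary electrophoresis of 6-FAM-labelled, HpaI-digested PCR products quantified reporter transcripts. These came from HepG2 transiently transfected with cis-element reporters and exposed to test chemicals for 24 hours, with DMSO defining baseline activity.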

[9] = target: CCAAT/enhancer-binding protein beta (Homo sapiens) (UniProt P17676); test: ATG_C_EBP_CIS: Attagene CIS-FACTORIAL HepG2 Assay for human CCAAT/Enhancer Binding Protein (C/EBP) beta (AID 2282927); settings: HepG2 Attagene cis-factorial transcription factor reporter; actives raise or lower the signal
Sequence of CCAAT/enhancer-binding protein beta (Homo sapiens) (P17676 whole entry, looked up): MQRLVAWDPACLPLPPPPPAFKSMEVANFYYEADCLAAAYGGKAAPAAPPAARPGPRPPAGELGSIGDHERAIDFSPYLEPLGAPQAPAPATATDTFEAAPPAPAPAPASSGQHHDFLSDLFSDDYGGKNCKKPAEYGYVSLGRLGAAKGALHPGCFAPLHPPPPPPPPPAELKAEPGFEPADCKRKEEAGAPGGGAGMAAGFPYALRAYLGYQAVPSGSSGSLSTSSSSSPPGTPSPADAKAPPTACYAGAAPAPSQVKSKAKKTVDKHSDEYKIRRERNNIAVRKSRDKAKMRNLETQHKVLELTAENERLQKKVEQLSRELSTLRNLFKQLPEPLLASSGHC
In short: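 HepG2 transiently transfected with multiplexed reporter units under cis-regulatory promoters reporting endogenous C/EBPb activity. After 24 h exposure, reporter mRNA assayed by RT-PCR, fluorescent labelling, HpaI digestion and capillary electrophoresis; bidirectional fitting versus DMSO.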

[10] = ATG_CMV_CIS: Attagene CIS-FACTORIAL HepG2 Assay for human CMV (Internal Marker) (AID 2282928); settings: HepG2 CMV promoter reporter, transcription factor profiling; actives raise or lower the signal;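 note: endpoint acts as a background internal control marker rather than a target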
In short: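 Fluorescence intensity of RT-PCR-derived reporter fragments, resolved by capillary electrophoresis, gives the signal. HepG2 liver cells bearing transfected cis-element reporters were treated 24 h; activity in either direction was fit relative to DMSO-treated controls.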

[11] = target: Aryl hydrocarbon receptor (Homo sapiens) (UniProt P35869); test: ATG_Ahr_CIS: Attagene CIS-FACTORIAL HepG2 Assay for human Aryl Hydrocarbon Receptor (Ahr) (AID 2282930); settings: HepG2 AhR cis-factorial reporter transcription; actives raise or lower the signal
Sequence of Aryl hydrocarbon receptor (Homo sapiens) (P35869 whole entry, looked up): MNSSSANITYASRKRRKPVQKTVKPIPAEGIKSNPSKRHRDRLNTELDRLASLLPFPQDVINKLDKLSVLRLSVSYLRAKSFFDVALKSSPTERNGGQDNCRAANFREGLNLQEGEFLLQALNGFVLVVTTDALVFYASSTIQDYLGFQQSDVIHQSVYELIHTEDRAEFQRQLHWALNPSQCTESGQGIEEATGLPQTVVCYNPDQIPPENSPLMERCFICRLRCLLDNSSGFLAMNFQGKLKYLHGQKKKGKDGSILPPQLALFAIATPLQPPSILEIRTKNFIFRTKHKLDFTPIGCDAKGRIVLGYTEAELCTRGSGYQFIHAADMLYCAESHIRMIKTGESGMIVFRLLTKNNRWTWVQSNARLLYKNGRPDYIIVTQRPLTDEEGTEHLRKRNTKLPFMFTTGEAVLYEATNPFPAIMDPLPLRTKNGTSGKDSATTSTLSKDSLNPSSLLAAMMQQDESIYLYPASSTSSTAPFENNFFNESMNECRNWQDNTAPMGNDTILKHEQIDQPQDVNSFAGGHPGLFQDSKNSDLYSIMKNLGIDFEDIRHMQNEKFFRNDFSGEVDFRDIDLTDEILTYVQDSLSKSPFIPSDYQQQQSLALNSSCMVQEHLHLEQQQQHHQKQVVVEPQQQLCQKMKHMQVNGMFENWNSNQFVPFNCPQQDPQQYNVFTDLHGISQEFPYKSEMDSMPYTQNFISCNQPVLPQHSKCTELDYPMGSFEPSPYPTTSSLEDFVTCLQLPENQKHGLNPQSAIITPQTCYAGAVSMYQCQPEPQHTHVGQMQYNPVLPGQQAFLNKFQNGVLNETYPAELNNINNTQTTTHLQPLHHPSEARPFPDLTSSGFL
In short: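 HepG2 cells transiently transfected with cis-element-driven multiplexed reporter units; endogenous AhR activity read as reporter mRNA 24 h after dosing, via RT-PCR, 6-FAM labelling, HpaI digestion and capillary electrophoresis. Bidirectional fit relative to DMSO.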

[12] = ATG_AP_1_CIS: Attagene CIS-FACTORIAL HepG2 Assay for human Activator Protein 1 (AP-1) (AID 2282931); settings: HepG2 Attagene cis-factorial AP-1 reporter mRNA; actives raise or lower the signal
In short: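 HepG2 cells transiently transfected with cis-element-driven multiplex reporter units; 24 h compound exposure. Reporter mRNA quantified by RT-PCR, FAM-labelled fragments resolved by capillary electrophoresis; bidirectional fit versus DMSO baseline.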

[13] = ATG_AP_2_CIS: Attagene CIS-FACTORIAL HepG2 Assay for human Activator Protein 2 (AP-2) (AID 2282932); settings: HepG2 AP-2 cis-reporter, Attagene transcription factor profiling; actives raise or lower the signal
In short: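 Read-out: fluorescent reporter mRNA via RT-PCR and capillary electrophoresis, 24 h post-dose in transiently transfected HepG2. Endogenous factors drive cis-promoter reporters; gain or loss of signal fitted bidirectionally against DMSO.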

[14] = ATG_BRE_CIS: Attagene CIS-FACTORIAL HepG2 Assay for human Bone Morphogenetic Protein (BMP) Response Element (BRE) (AID 2282933); settings: HepG2 BMP response element reporter, Attagene transcription factor profiling; actives raise or lower the signal
In short: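 Multiplexed cis-reporter assay, HepG2, 24 h exposure. mRNA from reporter units quantified via RT-PCR/CE; DMSO baseline; bidirectional curve fit.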

[15] = target: Retinoic acid receptor alpha (Homo sapiens) (UniProt P10276); test: ATG_DR5_RAR_CIS: Attagene CIS-FACTORIAL HepG2 Assay for human Retinoic Acid Receptor Alpha (RARE), DR5 submotif (AID 2282934); settings: HepG2 Attagene cis-factorial RARE DR5 reporter, mRNA; actives raise or lower the signal;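 for AC50: reporter responds to endogenous RAR alpha beta and gamma in HepG2 not RARA alone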
Sequence of Retinoic acid receptor alpha (Homo sapiens) (P10276 whole entry, looked up): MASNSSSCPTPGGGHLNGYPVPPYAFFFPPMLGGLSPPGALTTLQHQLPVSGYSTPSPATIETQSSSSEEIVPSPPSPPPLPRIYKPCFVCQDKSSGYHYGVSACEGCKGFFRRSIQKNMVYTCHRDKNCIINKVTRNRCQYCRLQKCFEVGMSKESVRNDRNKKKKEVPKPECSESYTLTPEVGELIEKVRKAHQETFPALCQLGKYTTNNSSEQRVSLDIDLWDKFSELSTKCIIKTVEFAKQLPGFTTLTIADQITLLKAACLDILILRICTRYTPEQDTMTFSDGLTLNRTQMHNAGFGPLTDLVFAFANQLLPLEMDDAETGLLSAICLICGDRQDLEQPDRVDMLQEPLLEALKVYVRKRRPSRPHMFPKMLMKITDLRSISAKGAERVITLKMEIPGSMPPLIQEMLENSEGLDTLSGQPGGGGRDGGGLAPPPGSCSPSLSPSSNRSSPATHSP
In short: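 HepG2 cells transiently transfected with multiplexed reporter units; DR5 cis-element drives reporter through endogenous transcription factors. After 24 h dosing, reporter mRNA quantified by RT-PCR, fluorescent labeling, HpaI digestion and capillary electrophoresis; bidirectional fitting versus DMSO.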

[16] = target: Transcription factor E2F1 (Homo sapiens) (UniProt Q01094); test: ATG_E2F_CIS: Attagene CIS-FACTORIAL HepG2 Assay for human E2F Transcription Factor 1 (AID 2282935); settings: HepG2 Attagene cis-reporter, E2F reporter RNA transcripts; actives raise or lower the signal
Sequence of Transcription factor E2F1 (Homo sapiens) (Q01094 whole entry, looked up): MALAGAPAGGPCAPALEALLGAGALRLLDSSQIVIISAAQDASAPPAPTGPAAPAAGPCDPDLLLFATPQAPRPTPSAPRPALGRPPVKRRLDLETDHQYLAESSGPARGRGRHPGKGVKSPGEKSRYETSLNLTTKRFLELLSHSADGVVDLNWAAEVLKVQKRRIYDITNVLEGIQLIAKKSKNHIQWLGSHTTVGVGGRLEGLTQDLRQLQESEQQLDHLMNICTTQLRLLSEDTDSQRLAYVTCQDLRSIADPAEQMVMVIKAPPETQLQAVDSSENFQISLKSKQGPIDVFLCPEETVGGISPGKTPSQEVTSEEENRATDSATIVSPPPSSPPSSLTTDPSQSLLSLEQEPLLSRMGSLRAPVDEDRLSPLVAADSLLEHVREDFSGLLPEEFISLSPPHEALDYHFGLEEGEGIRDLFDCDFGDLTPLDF
In short: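 Transient MRTU transfection of HepG2; 24 h compound exposure; RNA → oligo(dT) RT → PCR → FAM label → HpaI cut → CE fluorescence. Gain/loss of signal fit against DMSO.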

[17] = APR_HepG2_p53Act_72hr: Apredica 72-hour HepG2 Assay for p53 Activation (AID 2282923); settings: high-content imaging, actives raise or lower the signal;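 note: average cellular p53 protein immunofluorescence intensity in HepG2 cells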
In short: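 Fixed-cell p53 staining (sheep primary, Cy5 secondary) measured by fluorescence imaging following 72 hr treatment at 0.39–200 uM in 0.5% DMSO; DMSO served as negative control and baseline.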

[18] = ATG_DR4_LXR_CIS: Attagene CIS-FACTORIAL HepG2 Assay for human Liver X Receptor (LXR), DR4 submotif (AID 2282929); settings: HepG2 Attagene DR4 cis-reporter, mRNA transcription; actives raise or lower the signal
In short: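 HepG2 cells transiently transfected with cis-promoter-driven multiplexed reporter units (DR4 element) were dosed for 24 h. Reporter mRNA was quantified by RT-PCR, fluorescent primer extension, HpaI digestion and capillary electrophoresis; bidirectional fitting versus DMSO baseline.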

[19] = APR_HepG2_MitoMembPot_72hr: Apredica 72-hour HepG2 Assay for Mitochondrial Membrane Potential (AID 2282917); settings: imaging, actives raise or lower the signal
In short: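 HepG2 cells dosed 72 hr with compound at 0.39–200 uM in duplicate, 0.5% v/v DMSO final. Mitochondria stained with 250 nM MitoTracker Red CMXRos for 30 min before formaldehyde fixation, imaged by high-content fluorescence; bidirectional fit versus DMSO.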

CC(O)CC(C)(C)O (stereo not drawn)
outcome [1]: inactive | outcome [2]: inactive | outcome [3]: inactive | outcome [4]: inactive | outcome [5]: inactive | outcome [6]: inactive | outcome [7]: inactive | outcome [8]: inactive | outcome [9]: inactive | outcome [10]: inactive | outcome [11]: inactive | outcome [12]: inactive | AC50 [13]: 0.0125 µM (active) | outcome [13]: inactive | outcome [14]: inactive | outcome [15]: inactive | outcome [16]: inactive

OCCO
outcome [1]: inactive | outcome [2]: inactive | outcome [3]: inactive | outcome [4]: inactive | outcome [5]: inactive | outcome [17]: inactive | outcome [6]: inactive | outcome [7]: inactive | outcome [8]: inactive | outcome [9]: inactive | outcome [10]: inactive | outcome [18]: inactive | outcome [11]: inactive | outcome [12]: inactive | outcome [13]: inactive | outcome [14]: inactive | outcome [15]: inactive | outcome [16]: inactive

Clc1cc(Cl)c2c(c1)N=C1CCCCCN1C2
outcome [1]: inactive | outcome [2]: inactive | outcome [3]: inactive | outcome [4]: inactive | outcome [5]: inactive | outcome [17]: inactive | outcome [6]: inactive | outcome [7]: inactive | outcome [8]: inactive | outcome [9]: inactive | outcome [10]: inactive | outcome [11]: inactive | outcome [12]: inactive | outcome [13]: inactive | outcome [14]: inactive | outcome [15]: inactive | outcome [16]: inactive

CCCCCCCC[Si](OCC)(OCC)OCC
AC50 [1]: 115 µM (active) | outcome [2]: inactive | outcome [3]: inactive | AC50 [4]: 100 µM (active) | outcome [5]: inactive | AC50 [6]: 41.2 µM (active) | outcome [7]: inactive | AC50 [8]: 54.5 µM (active) | outcome [8]: inactive | AC50 [9]: 65.7 µM (active) | outcome [9]: inactive | AC50 [10]: 62.9 µM (active) [middle of 4 runs] | outcome [11]: inactive | AC50 [12]: 70.2 µM (active) [middle of 4 runs] | outcome [13]: inactive | AC50 [14]: 159 µM (active) | outcome [14]: inactive | AC50 [15]: 69.2 µM (active) | outcome [15]: inactive | AC50 [16]: 153 µM (active) | outcome [16]: inactive

CC(C)(c1cc(Br)c(O)c(Br)c1)c1cc(Br)c(O)c(Br)c1
outcome [19]: inactive | AC50 [1]: 69 µM (active) | outcome [2]: inactive | AC50 [3]: 70.7 µM (active) | outcome [4]: inactive | outcome [5]: inactive | AC50 [6]: 51.4 µM (active) | AC50 [7]: 77.7 µM (active) | AC50 [8]: 46 µM (active) and 44.2 µM (active) | outcome [9]: inactive | AC50 [10]: 53.3 µM (active) and 58.5 µM (active) | AC50 [12]: 58.4 µM (active) and 53.2 µM (active) | AC50 [13]: 55.8 µM (active) | outcome [13]: inactive | AC50 [14]: 46.6 µM (active) | outcome [14]: inactive | AC50 [15]: 25.6 µM (active) and 14.2 µM (active) | outcome [16]: inactive

CC(C)(C)c1csc(-c2cc3cc(OCc4ccccc4CC(=O)O)ccc3o2)n1
outcome [1]: inactive | outcome [2]: inactive | outcome [3]: inactive | outcome [4]: inactive | outcome [5]: inactive | outcome [6]: inactive | outcome [7]: inactive | AC50 [8]: 54.3 µM (active) | outcome [9]: inactive | AC50 [10]: 33.4 µM (active) | AC50 [18]: 4.56 µM (active) | outcome [11]: inactive | AC50 [12]: 33.4 µM (active) | outcome [13]: inactive | AC50 [14]: 57.6 µM (active) | outcome [15]: inactive | outcome [16]: inactive
